# Source: PubChem
# In the library only some 19% were active in any assay of this set; here they are far more common.
# KB-3-1 cytotox: qHTS assay for MDR1-selective chemotherapeutics: Primary screen using the parental adenocarcinoma cell KB-3-1 | AID 1347075, 2019 | hit rate 1.4% among 400,000 | Potency, µM (doses to about 46.1 µM), hits mostly cytotoxic | KB-3-1 viability, CellTiter-Glo ATP luminescence, 72 h; also: nearly all actives have a fitted effect of over 60% in size
#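 Using CellTiter-Glo luminescence, growth of non-resistant KB-3-1 adenocarcinoma cells is assessed 72 h after pin-tool compound addition at 37 °C. Normalized responses across the concentration series yield fitted curves.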
# KB-V1 cytotox: qHTS assay for MDR1-selective chemotherapeutics: Primary screen using the drug-selected MDR subline cells KB-V1. KB-V1 MDR cells viability, CellTiter-Glo, 72 h. Potency, µM (highest dose often 46.1 µM), most hits filed as cytotoxic. hit rate 3.4% among 400,000. AID 1347076, 2019; also: nearly all actives have a fitted effect of over 60% in size
#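 In this primary screen, KB-V1 cells overexpressing P-gp are incubated with library compounds (lowest to highest concentration) for 72 h at 37 degrees C before a luminescent ATP viability read.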
# HT1080 IDH1KD tx: qHTS for induction of synthetic lethality in tumor cells producing 2HG: qHTS for the HT-1080-IDH1KD cell line; HT-1080 IDH1 knockdown viability, ATP luminescence, 48 h; Potency, µM (top dose mostly 46.1 µM), for inactives: at the top dose activity, negative = toxicity, usual class: cytotoxic; hit rate 2% among 360,000; AID 686971, 2013;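 also: 0% = DMSO wells and -100% = cell-free medium wells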
#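 Knockdown cells (IDH1KD HT-1080) received compounds 2 h after plating at 750 cells/well and were kept 48 h at 37 °C in 5% FBS RPMI. A CellTiter-Glo luminescence read gave % activity for curve fitting.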
# DT40 TDP1 no CPT: qHTS for Inhibitors of human tyrosyl-DNA phosphodiesterase 1 (TDP1): qHTS in cells in absence of CPT. DT40 Tdp1-/- hTDP1 cells, no CPT, ATP luminescence, 48 h. Potency, µM (top dose mostly 46.2 µM), for inactives: at the top dose activity change, negative = growth inhibition, usual class: inhibitors. hit rate 15% among 420,000. AID 686978, 2013; also: nearly all actives have a fitted effect of over 55% in size
#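 Readout: luminescence from CellTiter-Glo after 30 min in the dark at RT. Cells: DT40 Tdp1-/- with stable hTDP1, 400/well. Exposure: compounds alone, ≥48 hr, 37 °C.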
# HT1080-NT tox: qHTS for induction of synthetic lethality in tumor cells producing 2HG: qHTS for the HT-1080-NT fibrosarcoma cell line; HT-1080-NT fibrosarcoma viability, CellTiter-Glo ATP luminescence, 48 h; Potency, µM (doses to about 46.1 µM), without a hit: at the highest dose activity, negative = less viability, most hits filed as cytotoxic; hit rate 1.6% among 360,000; AID 686970, 2013;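 also: NT is the 2HG producing partner of a matched IDH1 knockdown line; 0% = DMSO-treated cells and -100% = media-only wells without cells; nearly all actives have a fitted effect of over 55% in size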
#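 Viability by CellTiter-Glo luminescence after 48 h compound exposure at 37C of HT-1080-NT cells (750/well, RPMI, 5% FBS). % activity scaled between DMSO wells and medium-only wells, then curve-fitted and categorized by curve class.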
# DT40 TDP1 CPT: qHTS for Inhibitors of human tyrosyl-DNA phosphodiesterase 1 (TDP1): qHTS in cells in presence of CPT; chicken DT40 Tdp1-/-;hTDP1 cells + 20 nM CPT, ATP luminescence, 48 h; Potency, µM (top dose mostly 46.2 µM), without a hit: at the top dose activity change, negative = growth inhibition, hits mostly inhibitors; hit rate 12% among 420,000; also: nearly all actives have a fitted effect of over 55% in size
#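 Chicken DT40 Tdp1-/- cells stably complemented with human TDP1 were seeded at 400 cells/well in medium containing 20 nM camptothecin, exposed to pin-transferred compounds, and grown at 37 °C for at least 48 hr. Viability was read as ATP luminescence.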
# Numbers without * were called inactive; i = inactive; ? = inconclusive; . = not tested or not shown. Calls follow the shape of the dose curve; as a rule, active = well fitted curve in the direction sought with a large enough effect; inconclusive = small, poorly fitted or top-dose-only effect, or another doubt; inactive = no such curve, though single readings can be large; an effect the other way counts as inactive or inconclusive. Unless noted, % is scaled to controls: 0 for no effect and ±100 for the full control effect; potency is read from the fitted curve at half-maximal effect.
SMILES,KB-3-1 cytotox,KB-V1 cytotox,HT1080 IDH1KD tx,DT40 TDP1 no CPT,HT1080-NT tox,DT40 TDP1 CPT
COc1ccc(Br)cc1CNC(=O)c1cc2ccccn2n1,i,i,.,?,.,16.4µM*
O=C(NC1CCCCC1)Oc1ccccc1,i,i,14.5%,-24.8%,12.9%,17.4%
Cn1cc(S(=O)(=O)N2CCc3ccccc32)cc1C(=O)NC1CCCCC1,i,i,2.5%,-25.5%,-23.0%,-29.0%
Cc1ccccc1CN1CCc2c(OCC(=O)N3CCCCC3)cccc2C1=O,i,?,0.2%,?,-14.2%,?
Cc1ccc(-c2csc3nc(CN(C)Cc4ccccc4)[nH]c(=O)c23)cc1,i,?,-2.3%,25.9µM*,-16.8%,?
CCOc1ccc(Oc2c(/C=N/NC(=O)C3CC3)c(C)nn2-c2ccccc2)cc1,?,i,-13.5%,14.6µM*,-15.9%,?
CCOC(=O)c1c(NC(=O)COC(=O)c2ccc(O)cc2)sc(C(=O)NC)c1C,i,i,-11.1%,20.6µM*,-7.0%,18.4µM*
COc1cc(-c2c(C#N)c(N)nc3c2c(C)nn3-c2ccc(C)c(C)c2)cc(OC)c1OC,?,i,11.2µM*,?,?,?
CSc1ccc(CCNC(=O)c2cc(-c3ccccc3)c(N3CCOCC3)s2)cc1,i,i,1.1%,16.4µM*,-0.5%,?
COc1ccc(Nc2nc(C)nc3c2oc2ccccc23)c(OC)c1,i,i,29.1µM*,-21.9%,18.4µM*,-15.4%
COc1ccc(-c2nn(-c3ccccc3)cc2C(=O)NC(=S)Nc2cc(Cl)ccc2Cl)cc1,i,i,15.8%,0.8%,12.2%,-20.2%
CCC(C(=O)NC1CCCC1)n1c(-c2ccccn2)nc2ccccc21 (stereo not drawn),i,?,10.4%,8.2µM*,19.2%,7.31µM*
CCCCc1ncc(CN2CCC(n3nccc3NC(=O)c3ccccc3Cl)CC2)[nH]1,.,.,-6.7%,3.4%,-0.9%,-21.6%
O=C1N[C@@H](c2ccccc2)COC(=O)[C@H](Cc2ccc(F)cc2)C/C=C\C[C@H]1CC(=O)N(CCO)Cc1ccccc1,i,i,2.4%,-10.4%,9.7%,-1.8%
O=C1[C@@H]2Cc3c([nH]c4ccccc34)C(c3ccccc3)N2C(=O)CN1C1CCN(Cc2ccccc2)CC1 (stereo partly drawn),i,i,?,16.4µM*,?,16.4µM*
O=C(NCCO)c1cn(C2CCN(Cc3c(F)cccc3Cl)CC2)nn1,.,.,.,4.7%,.,2.6%
CCC(C)NC(=O)c1c(C)oc2ncn(CC(C)C)c(=O)c12 (stereo not drawn),i,i,.,?,.,-29.3%
Cc1cc(F)ccc1S(=O)(=O)Nc1ccccc1C(=O)NC1CCN(Cc2ccccc2)CC1,i,?,-24.9%,?,-15.9%,?
CCOC(=O)c1cc(C)n(CC2CCC(C(=O)Nc3ccc(OC)cc3)CC2)c1C (stereo not drawn),.,.,.,20.6µM*,.,14.6µM*
O=C(Nc1ccccc1N1CCCCC1)c1ccc(OC(F)F)cc1,i,i,-1.7%,-10.0%,-0.8%,-0.5%
CCOC(=O)C1=NNC2C(=O)N(Cc3ccccc3)C(=O)C12 (stereo not drawn),i,i,16.4%,-11.4%,28.1%,15.8%
COc1ccc(-c2cc(-c3ccccc3)nc(SCC(=O)Nc3nccs3)c2C#N)cc1,i,?,6.2%,8.2µM*,10.8%,?
N=C1C(c2nc(-c3ccc(Cl)cc3)cs2)=C(O)CN1CCCN1CCOCC1,i,i,?,25.9µM*,23.1µM*,25.9µM*
